Experimental findings from PMC5540273 (PLoS ONE, 2017) are described below.

By Kd is commonly meant a measure of binding affinity in units of concentration. Low values mean a tighter complex, high ones a looser complex.
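Further: kd values determined as follow-up on hits from a single-replicate KINOMEscan panel screen.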

For one assay, the system named is PIK3CA.
For `COc1cccc(NC(=O)Nc2ccc(C)c(-c3ccc(C(=O)Nc4ccncc4)cc3)c2)c1` [GSK1398474], the dissociation constant Kd was > 10000 nM.

Turning to `COc1ccc(Nc2nccc(NCCNC(=O)Nc3cc(C)ccc3C)n2)cc1` [GSK1379899], the equilibrium dissociation constant (Kd) is > 10000 nM. Take `Fc1ccc(-c2nc3n(c2-c2ccncc2)CCS3)cc1` [GI98581]: the equilibrium dissociation constant (Kd) was > 10000 nM. On to `CNCc1ccc2nc(NC(=O)c3ccc(C(C)(C)C)cc3)cn2c1`, for which the Kd was > 10000 nM.

In another assay the test system is PIK3CB.
In turn, `Cc1c(Cn2c(C)c(C)n3c(=O)cc(N4CCOCC4)nc23)cccc1C(F)(F)F` [GSK2328680] came in with a Kd of 16 nM. As to `CCn1c(-c2c(N)noc2C)nc2cnccc21` [SB-737856], the dissociation constant Kd was > 10000 nM. Regarding `Cc1ccccc1Cn1ccn2c(=O)cc(N3CCOCC3)nc12` [GSK2269905], the Kd was determined as 27 nM. With `O=c1cc(N2CCOCC2)nc2n(Cc3cccc(Cl)c3Cl)c3ccccc3n12` [GSK2299009], binding was characterised by a dissociation constant (Kd) of 860 nM. `O=c1cc(N2CCOCC2)nc2n(Cc3ccccc3F)ccn12` [GSK2297428] showed a Kd of 180 nM. The same measure, in the same setting: to `O=C1NC(=O)C(c2ccc(Cl)cc2)=C1Nc1cccc(Cl)c1` [SB-317651] belongs 160 nM; to `Cc1c(Cn2c3ccccc3n3c(=O)cc(N4CCOCC4)nc23)cccc1C(F)(F)F` [GSK2306394], 680 nM.
